Shown are actives, neighbours in structure and some others; about 4.6% of the full set was active somewhere.
D1 antagonist = antagonists of human D1 dopamine receptor; P21728; HEK293 TREx D1 cells, calcium flux, dopamine EC80; active compounds read low; activity change, negative = inhibition, % at 10 µM; hit rate 3.2% among 360,000; AID 504652; in the data active = activity change below about -30%; also: % is scaled to controls: 0 for no effect and ±100 for the full control effect
Target sequence (P21728 whole entry, looked up): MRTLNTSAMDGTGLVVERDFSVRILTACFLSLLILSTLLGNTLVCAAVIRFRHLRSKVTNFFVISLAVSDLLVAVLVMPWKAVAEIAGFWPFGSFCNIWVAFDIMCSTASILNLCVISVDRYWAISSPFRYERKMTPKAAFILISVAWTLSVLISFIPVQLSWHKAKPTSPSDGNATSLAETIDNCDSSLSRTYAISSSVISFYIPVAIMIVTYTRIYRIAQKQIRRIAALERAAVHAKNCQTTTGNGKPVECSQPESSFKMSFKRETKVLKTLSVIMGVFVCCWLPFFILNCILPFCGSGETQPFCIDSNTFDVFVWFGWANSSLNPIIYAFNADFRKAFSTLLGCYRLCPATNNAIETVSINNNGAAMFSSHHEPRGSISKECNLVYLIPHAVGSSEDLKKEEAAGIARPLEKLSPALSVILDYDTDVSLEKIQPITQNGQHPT
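Inducible Hek293 Trex D1 cells (tetracycline, overnight, 30 C). Calcium dye 30–90 min RT. Antagonist mode: EC80 dopamine added after 180 s compound read.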
TRHR PAM = allosteric enhancers of human TRH receptor | hit rate 0.66% among 360,000 | enhancement, % at 2 µM | TRHR cells, fluo-8 calcium fluorescence, EC20 TRH enhancement | P34981 | AID 493056; in the data active = enhancement above about 30%; also: 0% is about no effect
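Enhancer read-out: after compound pinning and an initial kinetic agonist-mode read, an EC20 of TRH (10 nM final) was injected and fluo-8 calcium signal (Ex 480/Em 530) followed at 1 s/cycle for 100 cycles in TRHR-expressing cells.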
D1 potentiator = human D1 dopamine receptor positive modulation; hit rate 0.036% among 360,000; P21728; potentiation, % at 10 µM; HEK293 TREx D1 cells, calcium flux, dopamine EC20 potentiation; in the data active = potentiation above about 30%; also: 0% is about no effect
TRHR ag = agonists of human TRH receptor | P34981 | TRHR cells, calcium flux fluo-8, FDSS agonist mode | activation, % at 2 µM | hit rate 0.18% among 360,000; also: 0% is about no effect
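TRHR-expressing cells loaded with fluo-8 calcium dye; 23 nL library compound pin-transferred, kinetic FDSS fluorescence (Ex 480/Em 530) recorded about 180 s for agonist-induced calcium release, before a 10 nM TRH EC20 addition for potentiator mode.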
D1 agonist = agonists of human D1 dopamine receptor; hit rate 1% among 360,000; P21728; HEK293 T-REx D1 cells, calcium flux, agonist mode; activation, % at 2 µM; also: 0% is about no effect
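Inducible HEK293 T-REx D1 cells, force-coupled to calcium signalling, were plated at 4000 cells/well with tetracycline and held overnight at 30 C. After no-wash calcium dye loading, compound-evoked calcium rise over 180 s flagged agonists.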
* marks the source's active call; other numbers are inactive results; . = not tested or not shown. Rule as the data show it, unless noted: active = activation above about 30%; inactive = the rest.

SMILES	D1 antagonist	TRHR PAM	D1 potentiator	TRHR ag	D1 agonist
O=C1OC(CC(=O)N(Cc2nnc(-c3ccc(Cl)cc3)o2)C2CC2)c2ccccc21 (configuration not stated)	-44*	0	.	0	1
O=C(c1cccc(Cl)c1)C1CCCN(S(=O)(=O)c2ccccc2)C1 (configuration not stated)	-54*	-1	-3	-1	0
CCOC(=O)c1c(NC(=O)CCCOc2ccccc2C)sc2c1CCC(C)C2 (configuration not stated)	-1	33*	-1	0	2
COc1cccc(-n2c(=O)c3c(C)c(C)sc3n(CC(=O)NCc3ccc(C)cc3)c2=O)c1	-3	5	0	0	0
CC(=O)c1ccc(S(=O)(=O)NCCCC(=O)N(C)Cc2ccc3c(c2)OCO3)cc1	-57*	-6	-9	0	7
N#Cc1cc(N)c(Nc2ccccc2)cc1C#N	-41*	-13	-11	-1	10
CCCCN1C2CCCC1CC(NC(=O)c1cccc(Cl)c1)C2 (configuration not stated)	-35*	4	-3	1	1
Cc1ncc(CN2CCC(C(=O)Nc3ccc(Oc4cccnc4)cc3)CC2)cn1	-6	-4	2	0	3
CS(=O)(=O)NCCc1csc2nc(-c3ccccc3)nn12	.	4	1	0	1
COc1ccc(-c2noc(CCC(=O)NCCCN3CCC(Cc4ccccc4)CC3)n2)cc1	-54*	8	-10	3	56*
Clc1ccc2nc(C3CCN(Cc4ccccc4)CC3)[nH]c2c1	-14	1	-10	1	3
CCCCCCCCCCSc1n[nH]c(NC(C)=O)n1	-41*	0	-9	0	0
Nc1c(C(=O)c2ccccc2)sc2nsc(SCCN3CCOCC3)c12	-42*	11	4	89*	194*
CCCCNC(=O)C1c2ccccc2Oc2ccccc21	-1	-3	1	0	1
CCOc1ccccc1C(=O)NC(C)c1ccc(-n2ccnc2)cc1 (configuration not stated)	17	-3	3	-1	3
CCOc1ccc(N2C(=O)/C(=C\c3ccc(OC)c(O)c3)S(=O)(=O)C2c2cccc([N+](=O)[O-])c2)cc1 (configuration not stated)	-73*	-4	-15	-1	2
N#Cc1c(-c2ccc(Cl)cc2)ccn2nc(C3CCCCC3)nc12	-31*	-4	-4	2	-3
CCOc1ccc(NC(=O)CC2C(=O)N(c3cccc(C)c3)C(=O)N2CCC2=CCCCC2)cc1 (configuration not stated)	-1	4	-2	1	3
O=C(CCCc1nc(-c2ccccc2)no1)Nc1cccnc1	-17	9	-10	0	6
CCCOc1ccccc1N1C(=O)CC(N(O)c2ccccc2)C1=O (configuration not stated)	13	38*	2	0	2
Cn1c(=O)n(CCOc2ccc([N+](=O)[O-])cc2)c2ccccc21	-59*	11	-12	0	0
COc1ccccc1NC(=O)c1nnn(Cc2ccccc2)c1NC(C)=O	-48*	3	1	-1	3
O=C(c1ccoc1)N1CCCC(N2CCN(c3cccc(Cl)c3)CC2)C1 (configuration not stated)	-46*	-8	-5	0	4
CCCCCCOC(=O)c1ccc(NC(=O)c2cc(OC)c(OC)c(OC)c2Br)cc1	.	23	1	-1	46*
COc1cc2nc(NCCC(C)C)n3nc(-c4ccccc4)nc3c2cc1OC	-10	-6	-4	0	0
